Compounds without any hit were thinned out: in the full panel of roughly 83,000, 20% have a hit.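 The test compound was applied at a single concentration to cells in 96-well plates for 48 hours, and percent growth was recorded.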 Activity calls are given as the source filed them. The calls were made as follows: active = growth percent below 10; inactive = the rest.

One experiment deals with T-47D breast. Briefly: NCI-60 one-dose screen, 48 h (100 = growth as untreated, 0 = no growth, -100 = all killed). The note with it: 10 µM unless noted.
In the case of `COc1cc(CNC(=O)C[C@H](C)CCC=C(C)C)ccc1OCc1cn(-c2ccc(Br)cc2)nn1`, the growth was 49.3% (inactive).
Regarding `Cc1cccc(C)c1Nc1nnc(-c2c[nH]c3ccccc23)o1`, the growth is 87.1% (inactive).
Take `COc1cc(CNC(=O)C[C@H](C)CCC=C(C)C)ccc1OCc1cn(-c2ccc(Cl)c(Cl)c2)nn1`: the growth is 33.6% (inactive).
With `Cc1ccc(C(C)C)cc1Oc1cccc(-c2c(-c3ccc(C(F)(F)F)cc3)ncn2C2CCNCC2)n1`, the growth was -83.6% (active).
Consider `COc1cc(CNC(=O)C[C@H](C)CCC=C(C)C)ccc1OCc1cn(-c2cccc(C(F)(F)F)c2)nn1`, for which the growth was 32.4% (inactive).
Take `Cc1ccc(Nc2nnc(-c3c[nH]c4ccccc34)o2)c(C)c1`: the growth was 44.3% (inactive).
Same read-out and setting: in the case of `CC1=C(C)C(=O)C(N2CCSCC2)=CC1=O` it was 105% (inactive).
As for `COc1ccc(C(=O)c2cc(C(C)=O)c3c(C)cc(C)cn23)cc1`, the growth was 48.6% (inactive).
As to `O=C(c1ccc(O)cc1)C1[C@H](c2ccccc2Br)[C@@H](c2ccccc2)NC12C(=O)Nc1ccccc12` (stereo partly specified), the growth was 51.1% (inactive).
Regarding `C=CCSc1nnc(-c2ccc(-c3nc4ccccc4[nH]3)cc2)o1`, the growth was 4.02% (active).
As to `COc1cc(/C=C/C(=O)c2cnn(-c3cc(=O)[nH]c4ccc(C)cc34)c2C)cc(OC)c1OC`, the growth was 1.32% (active).
Consider `COc1cc(-c2ccc3ncnc(N4CCc5ccc(Cl)cc54)c3c2)cnc1Cl`, for which the growth is 8.82% (active).
On the same count and under the same terms, in the case of `COc1ccc(NC(=O)Cn2c(/C=C/c3cccc(OC)c3)nc3ccccc3c2=O)cc1` it was -15% (active); in that of `CC[C@]12C=CCN3CC[C@]4(C(=C(C(=O)OC)C1)Nc1cc(OC)c([C@@H]5[C@H]6O[C@H]6[C@@]6(CC)CC(C(=O)OC)=C7Nc8cc(O)ccc8[C@@]78CCN5[C@@H]68)cc14)[C@@H]32`, 2.37% (active); in that of `COc1ccc2nc(NC(=O)c3ccc(N(C)C)cc3)sc2c1`, 69% (inactive).
`Cc1nc(N)ncc1-c1ccc2ncnc(N3CCc4cc(F)c(Cl)cc43)c2c1`: the growth is 28.1% (inactive).
For `N#Cc1ccc(C(=O)CSc2nc3c(c(Nc4ccc(S(N)(=O)=O)cc4)n2)CCC3)cc1`, the growth is 71.7% (inactive).
In the case of `CN(C(=O)CN1C(=O)/C(=C/c2ccco2)SC1=S)C1CCS(=O)(=O)C1` (stereo unspecified), the growth is 75.7% (inactive).
As for `O=C(Nc1ccc(-c2ccc3c(c2)NC(=O)/C3=C\c2ccc[nH]2)cc1)Nc1cccc(Cl)c1`, the growth was -1.23% (active).
Regarding `COC(=O)c1c(C(=O)OC)c2c3ccccc3c3ccccc3n2c1C(=O)C(F)(F)F`, the growth was 101% (inactive).
With `O=C(N/N=C/c1c[nH]c2ccccc12)Nc1ccc(F)c(Cl)c1`, the growth was 34% (inactive).
For `O=C(CSc1nnc(-c2ccc(-c3nc4ccc(Cl)cc4[nH]3)cc2)o1)Nc1ccc(Br)cc1`, the growth is 41.4% (inactive).
With `Cn1cc(-c2cc(N)n3nc(-c4c[nH]c5ccc(Cl)cc45)cc3n2)c2cccnc21`, the growth is -65.9% (active).
For `COc1ccc2c(c1)C(Sc1ccc(Cl)cc1)c1c(nc(N)c(C#N)c1N)O2` (stereo unspecified), the growth was 55% (inactive).
Same read-out and setting: in the case of `Cc1ccccc1NC(=O)c1cccc(NC(=O)CCl)c1` it was 74.8% (inactive); in that of `Oc1cncc(-c2ccc3ncnc(N4CCc5cc(F)c(Cl)cc54)c3c2)c1`, 41.9% (inactive).
As for `Nc1nnc(-c2cncc(Br)c2)c(-c2c[nH]c3ccc(Br)cc23)n1`, the growth was 26.1% (inactive).
Regarding `C/C(=N/O)c1ccc(NC(=O)CSc2nnc(-c3ccc(-c4nc5ccc(Cl)cc5[nH]4)cc3)o2)cc1`, the growth was 11.8% (inactive).
Still for that read-out and setting: in the case of `CCCCCCCCc1cccc(CC(=O)Nc2ccc(C)cc2C(=O)O)c1` it was 65.6% [25 µM] (inactive).
With `Cc1ccc(C(=O)Nc2cc(-n3cnc(F)c3)cc(C(F)(F)F)c2)cc1C#Cc1cnc2cccnn12`, the growth is 76.1% (inactive).
Consider `CC[C@]12C=CCN3CC[C@@]4(c5ccc(OC)cc5N(C)[C@H]4[C@@](O)(C(=O)OC)[C@@H]1OC(=O)CCCC[P+](c1ccc(F)cc1)(c1ccc(F)cc1)c1ccc(F)cc1)[C@@H]32`, for which the growth was 12.8% (inactive).
`COc1ccc2c(c1)N=c1c-2cc2c(O)[nH]c(=S)n2c1=O`: the growth is 46.4% (inactive).
Turning to `O=C(CSc1nnc(-c2ccc(-c3nc4ccccc4[nH]3)cc2)o1)Nc1ccc(Cl)cc1`, the growth was 23.8% (inactive).
On to `N/C(=N\c1nc2ccc([N+](=O)[O-])cc2s1)NC(=O)Nc1ccccc1Cl`, for which the growth is 26.2% (inactive).
With `Fc1ccc(N2CC(Cn3c(C(F)(F)F)cc4c(Cl)ncnc43)C2)c(F)c1`, the growth was 56.8% (inactive).
On to `CC1=C(C(=O)OC(C)C)C(c2ccc(O)cc2)NC(=O)N1` (stereo unspecified), for which the growth is 101% (inactive).
Consider `Cc1nn(-c2ccccc2)c2nc(C)n(CC(=O)N/N=C/c3ccccc3O)c(=O)c12`, for which the growth was 16.1% (inactive).
In the case of `O=CNc1cccc(-n2cnc3cc(-c4ccc(O)cc4)ccc32)c1`, the growth was 37.5% (inactive).

The next experiment concerns BT-549 breast. The experiment is described as above. The note with it: 10 µM unless noted.
On to `COc1cc(CNC(=O)C[C@H](C)CCC=C(C)C)ccc1OCc1cn(-c2ccc(Br)cc2)nn1`, for which the growth is 93.6% (inactive).
Consider `Cc1cccc(C)c1Nc1nnc(-c2c[nH]c3ccccc23)o1`, for which the growth is 105% (inactive).
On the same count and under the same terms, in the case of `COc1cc(CNC(=O)C[C@H](C)CCC=C(C)C)ccc1OCc1cn(-c2ccc(Cl)c(Cl)c2)nn1` it was 71.7% (inactive); in that of `Cc1ccc(C(C)C)cc1Oc1cccc(-c2c(-c3ccc(C(F)(F)F)cc3)ncn2C2CCNCC2)n1`, -98.6% (active); in that of `COc1cc(CNC(=O)C[C@H](C)CCC=C(C)C)ccc1OCc1cn(-c2cccc(C(F)(F)F)c2)nn1`, 92.3% (inactive).
In the case of `Cc1ccc(Nc2nnc(-c3c[nH]c4ccccc34)o2)c(C)c1`, the growth is 29.6% (inactive).
With `CC1=C(C)C(=O)C(N2CCSCC2)=CC1=O`, the growth was 91% (inactive).
Consider `COc1ccc(C(=O)c2cc(C(C)=O)c3c(C)cc(C)cn23)cc1`, for which the growth is 25.4% (inactive).
The same measure, in the same setting: to `O=C(c1ccc(O)cc1)C1[C@H](c2ccccc2Br)[C@@H](c2ccccc2)NC12C(=O)Nc1ccccc12` (stereo partly specified) belongs 51.9% (inactive); to `C=CCSc1nnc(-c2ccc(-c3nc4ccccc4[nH]3)cc2)o1`, 83.5% (inactive); to `COc1cc(/C=C/C(=O)c2cnn(-c3cc(=O)[nH]c4ccc(C)cc34)c2C)cc(OC)c1OC`, -57.2% (active).
Still for that read-out and setting: to `COc1cc(-c2ccc3ncnc(N4CCc5ccc(Cl)cc54)c3c2)cnc1Cl` belongs 5.89% (active); to `COc1ccc(NC(=O)Cn2c(/C=C/c3cccc(OC)c3)nc3ccccc3c2=O)cc1`, 73.8% (inactive).
Take `CC[C@]12C=CCN3CC[C@]4(C(=C(C(=O)OC)C1)Nc1cc(OC)c([C@@H]5[C@H]6O[C@H]6[C@@]6(CC)CC(C(=O)OC)=C7Nc8cc(O)ccc8[C@@]78CCN5[C@@H]68)cc14)[C@@H]32`: the growth was -29% (active).
Still for that read-out and setting: in the case of `COc1ccc2nc(NC(=O)c3ccc(N(C)C)cc3)sc2c1` it was 58.7% (inactive).
The same measure, in the same setting: to `Cc1nc(N)ncc1-c1ccc2ncnc(N3CCc4cc(F)c(Cl)cc43)c2c1` belongs 66.8% (inactive); to `N#Cc1ccc(C(=O)CSc2nc3c(c(Nc4ccc(S(N)(=O)=O)cc4)n2)CCC3)cc1`, 83.3% (inactive); to `CN(C(=O)CN1C(=O)/C(=C/c2ccco2)SC1=S)C1CCS(=O)(=O)C1` (stereo unspecified), 91.3% (inactive).
With `O=C(Nc1ccc(-c2ccc3c(c2)NC(=O)/C3=C\c2ccc[nH]2)cc1)Nc1cccc(Cl)c1`, the growth is -1.48% (active).
In the case of `COC(=O)c1c(C(=O)OC)c2c3ccccc3c3ccccc3n2c1C(=O)C(F)(F)F`, the growth was 106% (inactive).
Take `O=C(N/N=C/c1c[nH]c2ccccc12)Nc1ccc(F)c(Cl)c1`: the growth is 18.5% (inactive).
In the case of `O=C(CSc1nnc(-c2ccc(-c3nc4ccc(Cl)cc4[nH]3)cc2)o1)Nc1ccc(Br)cc1`, the growth is -1.46% (active).
The same measure, in the same setting: to `Cn1cc(-c2cc(N)n3nc(-c4c[nH]c5ccc(Cl)cc45)cc3n2)c2cccnc21` belongs -77.1% (active); to `COc1ccc2c(c1)C(Sc1ccc(Cl)cc1)c1c(nc(N)c(C#N)c1N)O2` (stereo unspecified), 12.4% (inactive).
For the compound `Cc1ccccc1NC(=O)c1cccc(NC(=O)CCl)c1`, the growth was 39.4% (inactive).
In the case of `Oc1cncc(-c2ccc3ncnc(N4CCc5cc(F)c(Cl)cc54)c3c2)c1`, the growth is 73.1% (inactive).
The same measure, in the same setting: to `Nc1nnc(-c2cncc(Br)c2)c(-c2c[nH]c3ccc(Br)cc23)n1` belongs 47.4% (inactive); to `C/C(=N/O)c1ccc(NC(=O)CSc2nnc(-c3ccc(-c4nc5ccc(Cl)cc5[nH]4)cc3)o2)cc1`, 14.2% (inactive).
The same measure, in the same setting: to `CCCCCCCCc1cccc(CC(=O)Nc2ccc(C)cc2C(=O)O)c1` belongs 73.6% [25 µM] (inactive); to `Cc1ccc(C(=O)Nc2cc(-n3cnc(F)c3)cc(C(F)(F)F)c2)cc1C#Cc1cnc2cccnn12`, 60.1% (inactive); to `CC[C@]12C=CCN3CC[C@@]4(c5ccc(OC)cc5N(C)[C@H]4[C@@](O)(C(=O)OC)[C@@H]1OC(=O)CCCC[P+](c1ccc(F)cc1)(c1ccc(F)cc1)c1ccc(F)cc1)[C@@H]32`, -23.5% (active).
Consider `COc1ccc2c(c1)N=c1c-2cc2c(O)[nH]c(=S)n2c1=O`, for which the growth was 32.4% (inactive).
Regarding `O=C(CSc1nnc(-c2ccc(-c3nc4ccccc4[nH]3)cc2)o1)Nc1ccc(Cl)cc1`, the growth was -0.131% (active).
For `N/C(=N\c1nc2ccc([N+](=O)[O-])cc2s1)NC(=O)Nc1ccccc1Cl`, the growth is 25.9% (inactive).
Still for that read-out and setting: in the case of `Fc1ccc(N2CC(Cn3c(C(F)(F)F)cc4c(Cl)ncnc43)C2)c(F)c1` it was -84.5% (active); in that of `CC1=C(C(=O)OC(C)C)C(c2ccc(O)cc2)NC(=O)N1` (stereo unspecified), 96.1% (inactive).
On to `Cc1nn(-c2ccccc2)c2nc(C)n(CC(=O)N/N=C/c3ccccc3O)c(=O)c12`, for which the growth was 37.2% (inactive).
On to `O=CNc1cccc(-n2cnc3cc(-c4ccc(O)cc4)ccc32)c1`, for which the growth was 52.6% (inactive).

The values above are taken from PubChem BioAssay (NCI).
